Results as given in PubChem BioAssay (Tox21).
“And” between values parts separate entries of the source, which are not always exact repeats. Equal values may be shown once. Unmarked numbers belong to inactive results. A call without a number means that no potency is given here. The source made the active and inactive calls. Calls follow the shape of the dose curve; as a rule, active = well fitted activation curve with a large enough effect in the repeat runs; inconclusive = weak or mixed curves; inactive = flat fitted curve, though single readings scatter.

Test: Caspase-3/7 induction in CHO-K1 cells by small molecules, qHTS assay (AID 1346980); also: nearly all actives have a fitted effect of over 15% in size
Details: CHO-K1 caspase-3/7 induction, Caspase-Glo luminescence, 17 h; series mostly up to 92.4 µM
Procedure, shortened: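 Luminescent Caspase-Glo 3/7 read (30min, room temperature) quantified apoptosis induction. Cells were wild-type CHO-K1, treated with compound for 17hr at 37 C and 5% CO2.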
Potency is read from the fitted curve at half-maximal effect.

| Structure (SMILES) | Potency | caspase-3/7 activation |
| --- | --- | --- |
| CCCCNS(=O)(=O)c1ccc(C)cc1 | inactive | – |
| C#C[C@]1(OC(C)=O)CC[C@H]2[C@@H]3CCC4=C/C(=N/O)CC[C@@H]4[C@H]3CC[C@@]21CC | inactive | – |
| COC(=O)C1=C(C)NC(C)=C(C(=O)OCCN2CCN(C(c3ccccc3)c3ccccc3)CC2)C1c1cccc([N+](=O)[O-])c1 (stereo not drawn) | inactive | – |
| O=C1CCc2cc(OCCCCc3nnnn3C3CCCCC3)ccc2N1 | inactive | – |
| CCC(C)(CCC(C)C)C(=O)[O][Sn]([CH3])([CH3])[O]C(=O)C(C)(CC)CCC(C)C (stereo not drawn) | inactive | – |
| COc1cccc2c1C(=O)c1c(O)c3c(c(O)c1C2=O)C[C@@](O)(C(C)=O)C[C@@H]3O[C@H]1C[C@H](N)[C@H](O)[C@H](C)O1 | 4.89 µM (active) and 6.68 µM (active) | – |
| c1ccc(SSc2ccccc2)cc1 | inactive | – |
| COc1ccc2c(c1)c(CC(=O)OC/C=C(\C)CC/C=C(\C)CCC=C(C)C)c(C)n2C(=O)c1ccc(Cl)cc1 | inactive | – |
| CN(C)[C@@H](CCOc1cccc2ccccc12)c1ccccc1 | inactive | – |
| Oc1cc(Cl)cc(Cl)c1Cl | inactive | – |
| CC(C(=O)O)c1ccc2c(c1)[nH]c1ccc(Cl)cc12 (stereo not drawn) | inactive | – |
| OC12N=C(c3ccccc3)SC1Cc1cc(Cl)ccc12 (stereo not drawn) | inactive | – |
| CCN1C(=O)c2ccccc2C1Nc1ccc(OCCN2CCCCC2)cc1 (stereo not drawn) | inactive | – |
| CCCCCCC1CCCC(=O)O1 (stereo not drawn) | inactive | – |
| CCc1oc2ccccc2c1C(=O)c1cc(I)c(O)c(I)c1 | inactive | – |
| NC(=S)NC(N)=S | inactive | – |
| CCO[C@@H]1O[C@H](C(COCc2ccccc2)OCc2ccccc2)[C@H](OCc2ccccc2)[C@H]1O (stereo partly drawn) | inactive | – |
| O=C(/C=C/c1ccc(O)c(O)c1)O[C@@H](C(=O)O)[C@@H](OC(=O)/C=C/c1ccc(O)c(O)c1)C(=O)O | inactive | – |
| CN1CCN(Cc2cc(-c3ccc4[nH]c(=O)oc4c3)co2)[C@@H](c2ccc(F)cc2)C1 | inactive | – |
| O=[N+]([O-])c1ccc(O)cc1C(F)(F)F | inactive | – |
| CC(C)(C)CC(C)(C)c1ccc(Nc2ccc(C(C)(C)CC(C)(C)C)cc2)cc1 | – | 2.02% [at 8.39 µM] |
| O=c1c(O)c(-c2ccc(O)cc2O)oc2cc(O)cc(O)c12 | inactive | – |
| Cc1ccc(N/N=c2\c(=O)cc/c(=N\Nc3ccc(S(=O)(=O)O)cc3)c2=O)c(C)c1 | inactive | – |
| [Cl][Pt-2]([Cl])([Cl])[Cl] | inactive | – |
| CN1CCCCC1CCN1c2ccccc2Sc2ccc(S(C)=O)cc21 (stereo not drawn) | inactive | – |
| CCCCCC(C)OC(=O)COc1ccc(Cl)c2cccnc12 (stereo not drawn) | inactive | – |
| Cc1cc(C(C)(C)C)c(O)c(C)c1Cn1c(=O)n(Cc2c(C)cc(C(C)(C)C)c(O)c2C)c(=O)n(Cc2c(C)cc(C(C)(C)C)c(O)c2C)c1=O | inactive | – |
| CCOC(=O)c1ccc(C2CCC(NC[C@H](O)COc3ccc(O)c(NS(C)(=O)=O)c3)CC2)cc1 (stereo partly drawn) | inactive | – |
